Rows were chosen to be rich in hits. Some 3.9% of all compounds tested hit in one or more screens of this group.
GALK inh – inhibitors of human galactokinase. Purified GALK, Kinase-Glo residual ATP luminescence. Potency, µM (doses to about 57.5 µM), inactives show top-dose activity change, negative = inhibition, hits mostly inhibitors. hit rate 0.007% among 270,000. AID 1868; note: potency is the fitted concentration of half-maximal effect; % is set by controls: 0 for no effect and ±100 for the full control effect
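Kinase-Glo Plus luminescence measured ATP left after a 1 h room-temperature reaction. The reaction used 5 nM GALK, 100 uM galactose and 35 uM ATP at pH 8.0 (20 mM HEPES, 5 mM MgCl2, 60 mM NaCl, 1 mM DTT, 0.01% BSA).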
D1 potentiator – enhances dopamine response at the human D1 receptor | P21728 | HEK293 TREx D1 cells, calcium flux, dopamine EC20 potentiation | potentiation, % at 10 µM | hit rate 0.036% among 360,000; in the data active = potentiation above about 30%; note: 0% is about no effect
D1 agonist – agonists of human D1 dopamine receptor. P21728. HEK293 T-REx D1 cells, calcium flux, agonist mode. activation, % at 2 µM. hit rate 1% among 360,000. AID 504660; in the data active = activation above about 30%; note: 0% is about no effect
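Inducible HEK293 T-REx D1 cells, force-coupled to calcium signalling, were plated at 4000 cells/well with tetracycline and held overnight at 30 C. After no-wash calcium dye loading, compound-evoked calcium rise over 180 s flagged agonists.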
D1 antagonist – antagonists of human D1 dopamine receptor | P21728 | HEK293 TREx D1 cells, calcium flux, dopamine EC80; stronger effect = lower value | activity change, negative = inhibition, % at 10 µM | hit rate 3.2% among 360,000 | AID 504652; in the data active = activity change below about -30%; note: % is set by controls: 0 for no effect and ±100 for the full control effect
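Kinetic fluorescence of a calcium dye serves as the read-out. D1-expressing Hek293 Trex cells, induced overnight at 30 C, are exposed to compound for 180 s before an EC80 dopamine addition, then read 180 s further.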
Eya2 inh – blocks the phosphatase activity of human Eya2. O00167. recombinant Eya2, OMFP fluorescence dephosphorylation (OMFP is methylfluorescein phosphate). Potency, µM (doses to about 76.9 µM), for inactives: top-dose activity, negative = inhibition, hits mostly inhibitors. hit rate 0.006% among 330,000. AID 488837; note: potency is the fitted concentration of half-maximal effect; % is set by controls: 0 for no effect and ±100 for the full control effect
Target sequence (O00167 whole entry, looked up): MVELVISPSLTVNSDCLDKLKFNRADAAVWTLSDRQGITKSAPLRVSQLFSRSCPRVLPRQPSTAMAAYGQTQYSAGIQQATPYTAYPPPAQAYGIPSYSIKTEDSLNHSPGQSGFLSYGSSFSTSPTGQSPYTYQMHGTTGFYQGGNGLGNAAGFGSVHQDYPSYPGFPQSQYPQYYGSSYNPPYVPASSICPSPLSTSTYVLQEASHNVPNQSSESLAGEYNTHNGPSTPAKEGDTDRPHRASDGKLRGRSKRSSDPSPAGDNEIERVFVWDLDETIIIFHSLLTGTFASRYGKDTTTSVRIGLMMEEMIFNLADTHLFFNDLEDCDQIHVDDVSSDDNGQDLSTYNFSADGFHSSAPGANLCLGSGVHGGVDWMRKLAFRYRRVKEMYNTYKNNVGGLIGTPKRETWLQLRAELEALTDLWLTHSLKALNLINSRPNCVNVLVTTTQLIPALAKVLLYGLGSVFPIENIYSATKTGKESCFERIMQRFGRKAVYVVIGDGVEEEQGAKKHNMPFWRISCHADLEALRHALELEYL
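Eya2 protein (added as 0.2 uM solution) was preincubated with compound for 10 min at ambient temperature in 50 mM HEPES pH 7.5, 50 mM NaCl, 5 uM MgCl2, 0.05% BSA, 1 mM DTT. OMFP (added at 50 uM) then reacted 10 min; fluorescence read at 485/525 nm.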
USP2a inh – USP2a (human) protease inhibition | AID 463254 | USP2 core, Ub-CHOP2 coupled fluorogenic reporter, 485/531 | Potency, µM (titrated, usually from 38.3 µM), for the others: at the top dose activity change, negative = inhibition, most hits filed as inhibitors | hit rate 0.01% among 330,000;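 note: potency is the fitted concentration of half-maximal effect; plate controls were DMSO wells for no effect and full inhibition by NEM control for full effect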
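Deubiquitinase activity read as fluorescence (485/531 nm) after Ub-CHOP2 cleavage activates the enterokinase reporter on its substrate; USP2 core 10nM, Ub-CHOP2 and substrate 25nM each, 30min compound preincubation then 60min RT; data normalized to NEM, curves fitted.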
The depositor's hits bear a star; ? = inconclusive; / = no result shown; ! = not active in a repeat. Unless noted, calls come from the whole dose curve; as a rule, active = well fitted inhibition curve with a large enough effect; inconclusive = small, poorly fitted or top-dose-only effect, or effect the other way; inactive = flat fitted curve, though single readings scatter.

SMILES	GALK inh	D1 potentiator	D1 agonist	D1 antagonist	Eya2 inh	USP2a inh
Cc1ccccc1OCC(=O)OCC(=O)NCc1ccc2c(c1)OCO2	/	/	/	/	3%	2%
Cc1cccc(/C=N/NC(=O)c2ccc(NC(=O)c3ccc(Cl)cc3)cc2)n1	1%	-12	2	-83*	0%	1%
O=C(CSCc1ccccc1Cl)Nc1ccc2c(c1)OCCO2	-3%	2	1	-36*	4%	0%
OC(c1cc(-c2ccc(C(F)(F)F)cc2)nc(C(F)(F)F)c1)C1CCCCN1 (configuration not stated)	1%	13	158*	-11	-14%	3%
OCCNCc1cc(Br)ccc1OCc1ccc(Cl)cc1Cl	-2%	-4	38*	1	-30%	-1%
O=C(Cn1c(=O)oc2cc(S(=O)(=O)NCc3ccccc3)ccc21)NCc1ccc(F)cc1	/	0	6	-4	/	/
CCCCCCOc1ccc(/C=C/C(=O)Nc2sc3c(c2C(=O)OC)CCC3)cc1OC	/	1	-2	7	/	/
CCOC(=O)Nc1ccc2c(c1)N(CCCN(C)C)c1ccccc1CC2	1%	-10	38*	-3	-8%	-15%
COC(=O)c1nnn(CC(=O)NC(=O)Nc2ccccc2F)c1C(=O)OC	-2%	-6	5	5	4%	3%
N#Cc1nc(Nc2cccc(Br)c2)nc(NC2CCCC2)n1	/	-4	7	-14	/	/
O=C(O)CNC(=O)CC1S/C(=N/N=C2/NC(=O)CS2)NC1=O (configuration not stated)	0%	-5	7	-30*	16%	2%
COc1ccc(-c2cc(=O)c3cc(OCC(=O)OC(C)C)ccc3o2)cc1	/	-1	19	-60*	/	/
COc1ccccc1CCNC(=O)Nc1cccc([N+](=O)[O-])c1	3%	-8	4	/	6%	2%
Cc1cc(Cl)ccc1OC(C)C(=O)NCCCn1ccnc1 (configuration not stated)	1%	-9	7	-35*	-8%	4%
N#Cc1cc2c(nc1SCC(=O)Nc1sc3c(c1C#N)CCC3)CCC2	/	-1	1	-42*	-5%	3%
COc1cc(C2C(C#N)=C(N)Oc3cc(N(C)C)ccc32)cc2c1OCO2 (configuration not stated)	1%	-1	45*	10	23%	1%
COc1ccc(O)c(/C=N/n2c(-c3ccco3)csc2=Nc2cccnc2)c1	0%	-5	4	-42*	-8%	4%
CCOc1ccc(NC(=O)CC(NC(C)=O)c2ccccc2)cc1S(=O)(=O)N1CCCC1 (configuration not stated)	/	-2	1	11	-4%	-7%
N/C(=N\OC(=O)c1cc(Cl)ccc1Cl)c1cccnc1	1%	-13	1	-57*	-5%	3%
N#C/C(=C/c1ccc(Sc2nc3ccccc3[nH]2)o1)c1cccc(F)c1	1%	-1	8	-5	3%	-7%
CCOc1cccc(CC(=O)NCc2ccc3c(c2)CCN3C(=O)c2cccc(C)c2)c1OCC	/	1	5	3	/	/
CC1CC(C)CN(c2ccc(-n3cnnn3)cc2[N+](=O)[O-])C1 (configuration not stated)	-3%	-5	1	10	-15%	4%
CCOC(=O)c1[nH]c(CN2CCN(c3ccc(OC)cc3)CC2)c(C(=O)OCC)c1C	-1%	/	64*	13	-15%	-5%
Cc1cc(C)n(S(=O)(=O)c2cc(C)c(C)cc2C)n1	3%	-12	1	-31*	-13%	3%
CCN(Cc1ccccc1)S(=O)(=O)c1cc(C(=O)OC)n(C)c1	/	-8	13	-24	-14%	1%
SMILES	GALK inh	D1 potentiator	D1 agonist	D1 antagonist	Eya2 inh	USP2a inh
O=C(NCCCNc1ccc(C(F)(F)F)cc1[N+](=O)[O-])c1ccc(Cl)cc1	2%	-3	0	11	-12%	0%
CC1CCC(C(C)C)C(OC(=O)Cn2c(-c3ccc(Cl)cc3)[n+](C)c3ccccc32)C1 (configuration not stated)	0%	-6	10	-14	?	0%
CCc1ccc(C(=O)Cn2ncc(Cl)c(Cl)c2=O)cc1	-1%	-3	0	-31*	-41%	-1%
N#Cc1ccccc1NC(=O)CSc1ncn[nH]1	/	-3	1	-35*	/	/
O=C(COC(=O)Cc1ccccc1F)Nc1ccc2c(c1)OCCO2	0%	-11	5	-27	-1%	-1%
Cc1ccc(/C=N/NC(=S)N2CCOCC2)cc1	0%	-4	3	-14	3%	2%
COc1ccccc1N1CCN(CC(O)COc2ccc(C)c(C)c2)CC1 (configuration not stated)	3%	-1	9	-22	-15%	0%
Cc1ccc(C)c(NC(=S)NCCSc2ccc(Cl)cc2)c1	-4%	-7	11	-28	-7%	-1%
COc1ccc(OC2CCN(S(=O)(=O)c3ccc(OC)cc3)CC2)cc1	2%	-2	35*	-36*!	-30%	0%
Cc1ccc(Cl)cc1N1CCN(CCCNC(=O)C2COc3ccccc3C2)CC1 (configuration not stated)	/	-2	41*	-37*	/	/
CCOc1ccc(-n2nc3cc(C)c(N)cc3n2)cc1	4%	-3	0	-30*	-1%	1%
CC(C)c1ccccc1NC(=O)Cn1cnc2c1c(=O)n(C)c(=O)n2C	/	-1	4	6	/	/
O=C(c1cc(-c2cccs2)on1)N1CCN(c2ccccc2)CC1	1%	-10	5	-38*	-15%	3%
O=C(c1ccccc1)N1CCCc2ccccc21	0%	-4	1	-2	2%	-1%
N/C(=N\OC(=O)COc1ccc([N+](=O)[O-])cc1)c1cccnc1	2%	38*	2	-2	8%	2%
CCCCCOC(=O)Cn1c(=O)oc2ccccc21	0%	2	0	-17	-25%	2%
NC(=O)CC(NC(=O)c1ccccc1)c1ccc(NCC2CC2)c([N+](=O)[O-])c1 (configuration not stated)	6%	-6	1	-44*	-9%	-11%
CCOc1ccc(-c2nonc2NC(=O)COc2ccccc2)cc1	/	-5	7	5	/	/
Cc1ccc(-n2ncc(C(=O)NCCCN3CCN(c4cccc(Cl)c4)CC3)c2-n2cccc2)cc1	/	-3	3	-20	/	/
O=C(CSc1cn(CC(=O)N2CCCCC2)c2ccccc12)Nc1ccccc1F	/	-6	7	-15	/	/
COC(=O)c1cc(S(=O)(=O)Nc2nn(C)c3cccc(F)c23)oc1C	5%	4	0	-40*	4%	0%
Cn1cc(S(=O)(=O)N2CCCCC2)cc1C(=O)NCc1ccc(Cl)cc1	/	-3	9	-11	/	/
